Experimental data taken from the supplement of paper PMC6555819.

Legend:
Assay in all cases: PBM binding z-score (relative to random genomic background probes); higher = stronger binding; sequences stand for … in GC…GCGATTGACAGCGTAGAATGAAGG
[1] = test system: RARb homodimer (NR concentration 270 nM)
Procedure, shortened: (§1)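 Scanned fluorescence from custom Agilent 4×180K protein-binding microarrays was regression-normalized. Binding z-scores use random background probes as reference. Ligand-free nuclear receptor dimers were incubated on the arrays for 1 h and detected with antibodies against each partner (one per run).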

[2] = test system: RARg:RXRa (NR concentration 270 nM, RXRa partner concentration 90 nM)
Procedure, shortened: as §1

[3] = test system: RARg homodimer (NR concentration 270 nM)
Procedure, shortened: as §1

[4] = test system: RXRa DBDmut IVT, anti-RXR (DBD mutation: RXRa K156A/R161A, NR concentration 90 nM)
Procedure, shortened: as §1

[5] = test system: RXRa homodimer (NR concentration 180 nM)
Procedure, shortened: as §1

[6] = test system: THRa:RXRa (NR concentration 90 nM, RXRa partner concentration 90 nM)
Procedure, shortened: as §1

[7] = test system: THRa homodimer (NR concentration 90 nM)
Procedure, shortened: as §1

[8] = test system: VDR homodimer (NR concentration 270 nM)
Procedure, shortened: as §1

Sequence	PBM binding z-score [1]	PBM binding z-score [2]	PBM binding z-score [3]	PBM binding z-score [4]	PBM binding z-score [5]	PBM binding z-score [6]	PBM binding z-score [7]	PBM binding z-score [8]
TCTAGTTGTTCAAAGGTCACACACTCGAAATGCG	5.28	6.3	6.07	2.05	7.19	4.11	2.21	2.78
CCTTACGGGTCACTCACAGGTTATAGCATTTGGA	3.65	5.9	4.5	2.04	4.75	3.07	0.529	1.28
CCTGCTAGGTCAATGGTCAGTTAAAGCAGCTCGC	3.24	3.72	4.65	1.99	2.11	2.38	0.961	0.506
CGACCAAGGTCAATGCTAGGTCAGTGAAAGCATT	4.82	7.46	6.84	3.44	5.73	4.18	2.25	2.89
TCCTATAGGTAAAAGGTGAAAGTCGGTGTGGTAA	1.55	1.83	0.492	1.1	2.64	1.56	0.0134	-0.175
TCAGACAGGTGTAGGTAACTCAGGTACGCAGTCG	0.242	0.0352	0.143	1.07	0.607	0.923	0.621	0.47
CGAACTAGTTCATTGACAGGACAGTGAATAGTAA	0.576	1.79	1.11	3	0.234	0.837	-0.237	2.01
AGAACGAGGGCACACTGAGTTGATAGCAGAGTAG	1.02	1.64	1.91	2.1	1.24	1.72	0.167	1.78
CGTCCACGGTCAATGCTAGGTCAGTGAAAGCATT	3.02	3.59	3.1	0.356	0.354	2.12	0.347	-0.19
GCTATTAGTTGAAAGGGCGACCGAATGATTCTCG	0.767	0.148	0.219	0.775	0.22	-0.155	-0.468	0.16
TCTTGTGGATCAACAGGAGGTTAAGAAAGATCGA	0.619	1.18	0.266	0.248	0.985	1.01	-0.626	0.119
ACTATTAGTTGACTAAGGGCAACCGATACGACGC	1.55	0.953	1.33	0.698	0.794	1.72	0.967	0.874
AATACAGGGTCACTAGGGCAGAGTAGGTACGAAT	3.68	5.3	5.01	2.74	5.8	3.45	1.6	2.98
TTACCAAGGTGAAAGGTCCTTGATGCACGCCTTG	1.22	1.67	0.796	-0.243	2.47	2.28	0.542	-0.756
GCTATTAGTTGAAAGGGCAACCTAATGATTCTCG	2.01	1.35	1.38	0.966	1.24	0.901	-0.0101	0.284
TCTAGTTGGTCAAAGGTCACACAATCGAAATGCG	5.17	7.33	7.01	1.98	8.48	4.11	2.21	3.09
CGAACTAGGTCACGGACAGTGAATCTCCGCACGC	3.36	5.11	5.73	1.82	3.99	3.53	2.1	0.814
TAGCCTAGGTCATGGGCCATTATACCACGCGAAC	3.25	4.27	4.52	0.45	3.75	3.17	1.37	0.862
TTACCAAGGTGAAGTTCGTTGATCCCTCTGTAGA	1.18	0.78	0.824	1.02	0.97	1.8	0.676	1.66

Sequence	PBM binding z-score [1]	PBM binding z-score [2]	PBM binding z-score [3]	PBM binding z-score [4]	PBM binding z-score [5]	PBM binding z-score [6]	PBM binding z-score [7]	PBM binding z-score [8]
GTACCAAGGTGAATAGGTCGTTGACGAGTAGGCG	1.93	2.91	1.53	-0.0525	2.19	1.92	0.438	0.14
TCTAGCAGGCAAGAGGGTCACTCAAGAGGTACGG	2.42	2.15	1.93	-0.113	2.5	1.47	-0.453	0.595
TCATATAGATAAAGGTGAAAGTCGAACGATATGA	1.08	1.29	1.2	1.18	1.9	0.819	-0.268	-0.308
TCTGCTAGGTCAGATGGTCAGCTAACGAGCTGCC	2.5	3.25	4.16	0.506	1.84	1.51	-0.192	-0.819
ATCGAAAGGTCGTGAGGTGAGTATACAGAAAGGC	3.07	4.69	3.9	1.42	4.97	3.45	1.47	1.09
GCGACTGGGGCATCGGCAGGTTACCATAACTTAA	1.07	1.17	0.592	-0.207	0.141	1.11	0.42	-0.113
ATGGAAAGGTCGACGAGGTGAGTATACACCGTTT	3.01	4.09	4.05	0.942	4.19	3.7	0.967	0.927
CGAACTAGGTCATTGACAGGACAGTGACTAGTAA	2.75	4.69	4.28	2.44	2.69	2.84	0.58	1.07
CTCGAAAGGTCGGTTGACGTGAGTATACGGATAA	1.53	2.54	2.8	1.06	2.29	1.21	-0.605	0.501
CATACAGGGTCAGCTCGGCCAGAGTAGGGACGGC	3.1	4.38	4.49	1.2	3.95	3.01	0.883	0.595
CCAGACAGATGAAAGGTAACTCAGTCTGGTACGC	0.123	0.253	0.272	-0.0479	0.612	0.108	-0.299	0.123
CAAACTAGGTAACAGAGGTCAAAGTCCGTGCGTA	4.45	5.28	4.28	2.34	6.18	4.1	1.95	4.49
CCTATTAGTAGACCATAAGGGCAACCGAAGCTCG	1.65	0.962	0.835	0.475	0.769	1.57	1.11	0.68
GCTCGGAGGACAAGGTCAGAGCGTTGTCCGTAGA	2.97	3.26	3.69	0.33	2.43	2.89	1.25	0.555
ATAGACAGGTGATGAAGGTAACTCAGGCTATCAT	0.392	0.0804	0.356	-0.779	0.265	0.901	0.156	-0.14
GCGACTGGCGCATCAGCAGGTTACCATAACTTAA	-0.252	-0.477	-0.547	-0.402	-0.293	-0.328	-0.551	-0.6
TCATATCGGTAAACAGGTGAAAGTCCGTAAGTTA	0.664	0.475	0.211	1.26	0.834	0.552	0.248	0.533
CCTCGTAGGACAGAAGGTCAGAGCTGTCCGCTTT	3.4	3.02	3.4	0.251	2.18	1.7	-0.0633	0.412
ATCGAAAGGTCGTGCGGTGAGTATACAGAAAGGC	2.65	4.48	4.28	1.56	4.78	2.51	-0.0433	1.31

Sequence	PBM binding z-score [1]	PBM binding z-score [2]	PBM binding z-score [3]	PBM binding z-score [4]	PBM binding z-score [5]	PBM binding z-score [6]	PBM binding z-score [7]	PBM binding z-score [8]
ATCTCCAGGTAAGACTCAGTTCAGTGAAGAACGC	0.752	0.584	0.474	0.412	0.366	1.1	1.32	1.27
TCATATAGGTAAAGGGGAAAGTCGAACGATATGA	0.241	0.707	0.688	1.39	1.21	0.241	-0.0232	-0.173
ATCTCTAGCTAAAGATAGTTCAGTGAATGCAAAT	0.481	0.461	0.353	-0.2	0.159	0.114	-0.112	0.516
CGCCAAAGTTCAACTAAGGTAACGTAAAGCACGC	4.29	5.87	6.48	4.67	4.49	5.24	2.11	3.81
GTACCAAGGTGAATAGGTCGTAGATGAGTAGGCG	1.92	2.94	1.61	-0.478	2.18	1.83	0.42	0.204
CCTGATAGGTCAATGGTCAGCTAAAGCAGCTCGC	3.38	4.62	4.89	1.32	3.76	1.72	-0.0298	0.339
CTCGAAAGGTCGGTTGAGATGAGTATACGGATAA	1.74	2.2	2.5	0.887	2.01	1.72	-0.23	0.738
ATCGAAAGGTCGACGAGGTGAATATACACCGTTT	2.97	4.55	3.93	1.7	4.64	4.06	1.54	1.84
AATCCAGGGTCACTAGGCCAGAGTAGGTACGAAT	3.4	5.39	4.98	2.49	5.55	3.54	1.29	2.57
ATCGAATGGTCGACGAGGTGAGTATACACCGTTT	-0.00631	0.294	0.526	-0.27	0.305	1.03	0.408	-0.381
ACTAGCACGCCAAGGGTCACTCAAGATTAGTCCG	3.93	3.88	3.91	1.02	3.73	2.86	0.515	1.49
CGTCCAAGGTCAGCAGTTCAGTGAAAGCGACGTG	4.62	5.66	6.02	2.93	4.16	3.78	2.45	2.41
CCTTGGAGGACAACAGGAGGTCAGAGCTGCCAGA	3.58	3.49	3.03	0.451	2.08	2.88	1.13	1.24
TCTATTGGTTGATTAGGGCAACCGAAACAGCGGA	0.698	0.341	0.499	0.712	0.317	0.871	0.352	0.054
CGAACTAGGCCATCCAGGACAGTGAATACATTGA	0.41	0.517	0.851	0.537	0.302	1.57	0.93	0.275
CCGAGTAGGTTATGGGGCATTCAGGCAACGGTGA	1.08	0.469	0.552	0.0295	0.728	0.503	0.317	-0.196
AGAATGTGGTTACCAAAGATCAGGGAAACGCTTG	-0.487	0.0233	0.17	-0.485	0.156	-0.05	-0.409	-0.534
ATCTCTAGGTAAAGTTCTGTGAAAGATCGATAGA	-0.0506	0.0649	0.264	0.162	-0.238	0.488	0.369	0.0394
TAGCCTAGGTCATGTGGGCCAGTATAGTGTCGGC	3.33	3.77	4.65	0.816	3.13	2.97	1.48	0.672
